Rtt109 Vps75: blocks Candida albicans Rtt109/Vps75 acetyltransferase activity. 330,000 compounds, 0.16% hits. AID 540336. purified Rtt109/Vps75, ThioGlo CoA-SH fluorescence, 4 h. Q5AAJ8. inhibition, % at 34.9 µM;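 active means inhibition of at least 50% in every replicate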
Target sequence (Q5AAJ8 whole entry, looked up): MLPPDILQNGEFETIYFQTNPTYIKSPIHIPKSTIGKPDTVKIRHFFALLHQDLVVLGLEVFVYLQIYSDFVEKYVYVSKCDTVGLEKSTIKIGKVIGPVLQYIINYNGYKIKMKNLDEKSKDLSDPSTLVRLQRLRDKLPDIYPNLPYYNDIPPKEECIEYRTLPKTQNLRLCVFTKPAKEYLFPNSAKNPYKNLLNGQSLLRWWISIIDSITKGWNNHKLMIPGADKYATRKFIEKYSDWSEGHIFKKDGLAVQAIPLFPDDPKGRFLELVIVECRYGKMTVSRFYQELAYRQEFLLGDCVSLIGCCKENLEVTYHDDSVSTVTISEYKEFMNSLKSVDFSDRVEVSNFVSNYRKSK
PRMT1 FP inh: inhibitors of human PRMT1; Q99873; recombinant PRMT1, activity-based probe fluorescence polarization; inhibition, % at 2.79 µM; 370,000 compounds, 1.3% hits;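 active means inhibition above about 21% made by adding two undisclosed values, limit read from the data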
ALR H2O2 inh: human ALR oxidase inhibition via reduced H2O2; P55789; purified ALR, DTT oxidation, H2O2 HRP-luminol luminescence; inhibition, % (concentration not given with the values); 290,000 compounds, 3.8% hits; AID 485317;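 active means mean replicate inhibition above about 79%, with every replicate also reaching it, limit read from the data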
LANA-H2A inh: blocks KSHV LANA binding to histone H2A/H2B; inhibition, % (concentration not given with the values); 320,000 compounds, 0.6% hits; Q9QR71; cell-free LANA-H2A/H2B peptide, fluorescence polarization; in the data active means inhibition mostly above about 10%, no sharp cut-off; inactive means mostly below about 6.7%
ABHD5 PLIN5 PPI: blocks binding of human ABHD5 to perilipin-5; Q00G26+Q8WTS1; Split G. princeps luciferase complementation, luminescence, 4 h; inhibition, % at 4 µM; 360,000 compounds, 0.78% hits;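 active means inhibition above the mean inhibition across every tested compound plus 3 SD, cut at about 22% in these data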;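 further: 0% = DMSO only wells and the 100% control is not disclosed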
rCAG RNA binder: r(CAG) repeat RNA binding; TO-PRO-1 dye displacement fluorescence; inhibition, % at 3 µM; 370,000 compounds, 1.3% hits; AID 651821;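 active means inhibition above the plate cutoff, the mean of all test compounds on that plate plus 3 SD, cut at about 35% in these data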;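 further: 0% = DMSO alone and 100% = 100 µM mitoxantrone as full dye displacement; higher means more dye released from RNA so lower well fluorescence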
* = called active by the depositor; x = no result shown. Rows were chosen to be rich in hits. Some 5.9% of all compounds tested hit in one or more screens of this group.

SMILES | Rtt109 Vps75 | PRMT1 FP inh | ALR H2O2 inh | LANA-H2A inh | ABHD5 PLIN5 PPI | rCAG RNA binder
Cc1cccc(NC(=S)NCc2ccccn2)c1 | -2.9 | 2.0 | 4.8 | 0.4 | -5.0 | -3.0
COc1cc(/C=N\NS(=O)(=O)c2ccccc2)cc(OC)c1OC | 2.5 | -2.8 | -0.5 | -3.9 | -7.7 | 1.2
Nc1nn2cc(-c3ccccc3)nc2c2ccccc12 | -32.4 | -1.6 | 95.4* | -0.2 | -3.4 | 4.7
COc1ccc([C@H]2/C=C\CN(C(=O)CC(C)(C)C)[C@@H](C)C(=O)N2Cc2ccc(F)cc2)cc1 | 2.4 | -0.8 | 0.0 | 0.2 | -14.2 | -8.9
COC(=O)c1cc2c(c3c4cc(OC)ccc4n(S(=O)(=O)c4cccc(C)c4)c13)C(=O)N(Cc1ccc(N(C)C)cc1)C2 | x | -3.5 | x | x | x | 16.3
C/C(=C/c1[nH]c(N)[n+](CC2CC2)c1Cc1ccccc1)Cn1[nH]c(=O)n(-c2ccccc2)c1=O | x | -4.1 | x | x | x | 5.9
O=C(C1CCN(S(=O)(=O)c2ccc3[nH]c(=O)oc3c2)CC1)N1CCCN(Cc2ccccc2)CC1 | x | -0.6 | x | x | x | 18.7
COC(=O)C1=C(C)N(C)C(=NCc2cccc(C(F)(F)F)c2)NC1c1ccc(Cl)cc1 (centres undefined) | x | -3.2 | x | x | x | 7.7
O=C(NCCc1c[nH]c2ccccc12)OCc1cn(Cc2ccccc2C(F)(F)F)nn1 | x | 0.0 | x | x | x | 2.4
CCC(C)c1c(O)nc(SCC(=O)N2CCCCCC2)[nH]c1=O (centres undefined) | -72.5 | 0.2 | 96.8* | 1.3 | 2.4 | -0.4
COc1ccc(-c2nc(CS(=O)CC(=O)NC3CCCC(C)C3C)c(C)o2)cc1OC (centres undefined) | 7.4 | 5.0 | 98.9* | -5.9 | -7.6 | -2.3
COc1ccc(CN2C/C(=C/c3ccccc3)N3C(=O)C[C@@H](c4ccc5ccccc5c4)N=C23)c(OC)c1 | x | 1.0 | x | x | x | 10.8
Cn1c(-c2cc(Br)ccc2O)n[nH]c1=S | 4.6 | 1.6 | 98.0* | -3.8 | -1.8 | 2.2
O=C(NCc1ccco1)C1CCCN(S(=O)(=O)c2ccc([N+](=O)[O-])cc2)C1 (centres undefined) | x | -6.1 | x | x | x | 1.0
COc1cnc(-c2ccccn2)nc1Sc1ccccc1 | -18.8 | -5.0 | 95.9* | -1.7 | 5.1 | -5.8
O=C(CCc1ccccc1)N[C@H]1[C@@H](OC(=O)c2ccco2)CCC[C@@]12C(=O)N(Cc1ccccc1)c1ccccc12 | x | -3.0 | x | x | x | 7.5
CC(C)c1ccc(S(=O)(=O)N2CCN(CC(=O)Nc3ccc(Cl)cc3F)CC2)cc1 | -15.3 | 4.2 | -2.3 | -0.5 | -13.1 | 3.0
Nc1cc(S(=O)(=O)C(F)(F)F)ccc1C(=O)O | 3.8 | -0.1 | 10.4 | 2.6 | 9.7 | 2.5
O=C(CC1SC(N2CCCCC2)=NC1=O)Nc1cccc(C(=O)O)c1 (centres undefined) | -1.9 | 6.2 | -14.9 | 14.0* | 4.5 | 4.4
CC(=O)c1ccc(OCC(O)CN2CCN(c3ccc(F)cc3)CC2)cc1 (centres undefined) | -1.3 | 2.6 | 98.2* | 2.6 | -14.8 | -10.6
COC(=O)c1sc(-c2ccc(Cl)cc2)cc1NC(=O)CSCC(=O)O | -6.3 | -6.9 | 57.7 | -0.4 | -6.3 | 26.5
CCCNc1cc(=S)nc(N)[nH]1 | 3.6 | 21.9* | x | 1.7 | -1.6 | -2.2
Cn1c(SCC(=O)NC2CCCCC2)nnc1-c1ccncc1 | 2.7 | -1.4 | -10.9 | -1.3 | 6.4 | -0.4
CCc1ccc(-c2nc(CS(=O)CC(=O)NCc3cccnc3)c(C)o2)cc1 (centres undefined) | -14.3 | 3.2 | 99.0* | 1.1 | -0.3 | 1.9
CCN(CC)CCN(C(=O)c1ccc(S(=O)(=O)N(C)C2CCCCC2)cc1)c1nc2ccc(OC)cc2s1 | 4.6 | 0.2 | -21.2 | 108.3* | 4.1 | -3.3
SMILES | Rtt109 Vps75 | PRMT1 FP inh | ALR H2O2 inh | LANA-H2A inh | ABHD5 PLIN5 PPI | rCAG RNA binder
O=C(c1cccs1)N1CCN(c2ccccc2)CC1 | -7.0 | -1.8 | 98.2* | 0.8 | -0.4 | -2.3
COC(=O)CSc1[nH]c2ccccc2c1[N+](=O)[O-] | -111.9 | 14.8 | 99.7* | 5.6 | 14.2 | 0.8
Cc1ccc(N/C=C(/C#N)c2ccsc2)cc1 | 0.2 | -3.3 | 98.0* | 2.2 | -10.7 | 4.7
CCn1c(SCC(=O)N/N=C/c2cccc(Oc3ccccc3)c2)nnc1-c1ccccc1 | x | 3.2 | x | x | x | 3.0
Cc1ccc(C)c(C(=O)NCCN(C)C)c1 | -0.3 | 2.7 | -4.5 | 1.6 | -3.3 | -2.5
O=C(CSc1nnc(CNc2ccc(F)cc2)n1Cc1ccco1)NC1CC1 | -5.8 | 10.0 | 5.4 | 5.7 | 22.1* | -0.1
OC(CNCC1CCCO1)COc1ccc(OCC(O)CNCC2CCCO2)cc1 (centres undefined) | -5.3 | x | -0.7 | -11.3 | 5.0 | x

Screening results from PubChem BioAssay.
